The structures appear in SMILES notation. Activity calls are given as the source filed them. How the source made its calls: active means hit-call score of the fitted dose curve at least 0.9, where 1 is the maximum; inactive means score below 0.9.

What is called AC50 is the concentration giving half of the maximal activity seen.

The experiment can be described thus: ATG_MRE_CIS: Attagene CIS-FACTORIAL HepG2 Assay for human Metal Responsive Element (MRE) (AID 2282954). Conditions: HepG2 MRE cis-reporter transcription, Attagene multiplex; actives raise or lower the signal. Put shortly:
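Step one: transfect HepG2 with cis-regulated reporter units. Step two: dose 24 h. Step three: isolate RNA, RT-PCR, 6-FAM label, HpaI digest, capillary electrophoresis. Fit bidirectionally to DMSO.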
For `[Cl][Nd]([Cl])[Cl]`, the result was inactive.

For the molecule `CC/C=C\C/C=C\C/C=C\CCCCCCCC(=O)O`, the AC50 is 140 µM (active).

Turning to `CCOC(=O)CC`, the result was inactive.

As to `Nc1ccc(-c2ccc(F)cc2)cc1`, the result was inactive.

In the case of `CC(=O)Oc1ccc(C(C)=O)cc1`, the result was inactive.

Take `C=C(C)C(=O)OCC(C)C`: the molecule was called inactive.

For the molecule `O=C(Nc1ccccc1)c1ccccc1O`, the result was inactive.

For `CC(C)c1ccc(C#N)cc1`, the outcome was inactive.

With `CCCCCCCCCCC=CC#N`, the molecule was classed as inactive.

As for `O=C1OC(=O)c2cc(Oc3ccc4c(c3)C(=O)OC4=O)ccc21`, the call was inactive.

Take `COc1cc(C)ccc1C(C)C`: the molecule was classed as inactive.

With `Cc1cccc(N)n1`, the result was inactive.

Regarding `O=S(=O)(O)CC(O)CCl` (stereo not given), the outcome was inactive.

For `COc1ccc([C@@H]2CC(=O)c3c(O)cc(O[C@@H]4O[C@H](CO[C@@H]5O[C@@H](C)[C@H](O)[C@@H](O)[C@H]5O)[C@@H](O)[C@H](O)[C@H]4O)cc3O2)cc1OC`, the outcome was inactive.

`c1cc(N(CC2CO2)CC2CO2)ccc1OCC1CO1` (stereo not given): the AC50 was 31.7 µM (active).

On to `CCCCC(CC)CCC(CC(C)C)OS(=O)(=O)O` (stereo not given), for which the molecule was called inactive.

Turning to `[Cl][Bi]([Cl])([c]1ccccc1)([c]1ccccc1)[c]1ccccc1`, the concentration at half-maximal activity (AC50) is 6.46 µM (active).

Turning to `O=C(O)C(c1ccc(Cl)cc1)c1ccc(Cl)cc1`, the outcome was inactive.

For `CC1=Nc2ccc3ccccc3c2C1(C)C`, the AC50 is 100 µM (active).

As for `O=c1c2ccccc2nnn1CCl`, the result was inactive.

As to `CN(C)c1ccc(N=Nc2ccccc2C(=O)O)cc1`, the AC50 was 43.9 µM (active).

Consider `S=C(NC1CCCCC1)NC1CCCCC1`, for which the call was inactive.

Turning to `COc1cc(NC(=O)CC(C)=O)c(OC)cc1Cl`, the molecule was classed as inactive.

For the molecule `O=C(/C=C/C=C/c1ccc2c(c1)OCO2)N1CCCCC1`, the AC50 was 96.1 µM (active).

With `CC(C)COC(=O)C=Cc1ccccc1`, the call was inactive.

For `CCN(CCO)c1cccc(C)c1`, the molecule was classed as inactive.

As to `C=C[Si](OC(C)=O)(OC(C)=O)OC(C)=O`, the outcome was inactive.

Turning to `CCCC(=O)OCc1ccccc1`, the outcome was inactive.

For the molecule `O=C(Cl)c1cc(C(=O)Cl)cc(C(=O)Cl)c1`, the molecule was classed as inactive.

In the case of `CC(=O)OCC(C)OC(C)=O` (stereo not given), the molecule was classed as inactive.

In the case of `Nc1cccc(C(F)(F)F)c1`, the call was inactive.

Turning to `Cc1cc(=O)n(-c2ccccc2)n1C`, the result was inactive.

In the case of `Cc1ccc(N/N=c2\c(=O)cc/c(=N/Nc3ccc(S(=O)(=O)O)cc3)c2=O)c(C)c1`, the result was inactive.

On to `Cc1cc(C)c(C)cc1C`, for which the result was inactive.

As to `CCC(Cc1ccccc1)(C(=O)c1ccc(N2CCOCC2)cc1)N(C)C` (stereo not given), the AC50 was 52.7 µM (active).

Turning to `Cc1cc(C)c(C)c(C)c1`, the molecule was called inactive.

Turning to `CC(C)CC(O)Cc1ccccc1` (stereo not given), the call was inactive.

As for `C=C(C)C(=O)OCCOc1ccccc1`, the outcome was inactive.

Turning to `CCCOCCOCCOCCO`, the molecule was called inactive.

Consider `C=CCCCCCCCCC(=O)OCCCC`, for which the result was inactive.
